Bioassay records from PubChem.
Tau fibril ThT = tau fibrillization inhibition (ThT binding) | P10636 | recombinant tau K18 P301L, heparin-induced fibrillization, ThT fluorescence | Potency, µM (highest dose often 57.4 µM), for inactives: at the highest dose activity, negative = inhibition, usual class: inhibitors | 270,000 tested, 2.1% active; also: potency is read from the fitted curve at half-maximal effect; nearly all actives have a fitted effect of over 55% in size
Target sequence (P10636 561-689 P618L limits assumed): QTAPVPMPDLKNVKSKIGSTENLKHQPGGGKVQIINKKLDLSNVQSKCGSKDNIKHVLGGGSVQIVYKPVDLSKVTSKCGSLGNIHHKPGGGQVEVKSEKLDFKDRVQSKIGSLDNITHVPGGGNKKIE
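Tau K18 P301L fragment (15 uM unlabeled plus 0.24 uM Alexa 594-labeled) in 100 mM sodium acetate pH 7 with compound, fibrillization induced by 20 uM heparin for 6 hr at 37 C. Thioflavin T (30 uM) added, fluorescence read after 1 hr (ex 450, em 510 nm).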
KDM4E inh = JMJD2E (human) inhibition; 230,000 tested, 1.6% active; JMJD2E catalytic domain, FDH-coupled NADH fluorescence (FDH is formaldehyde dehydrogenase); Potency, µM (top dose mostly 57.1 µM), for inactives: at the top dose activity change, negative = inhibition, most hits filed as inhibitors; active = well fitted inhibition curve with a large enough effect, not every such curve was filed as active; inconclusive = small, poorly fitted or top-dose-only effect, or another doubt; inactive = no such curve, though single readings can be large or run the other way;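 also: potency is read from the fitted curve at half-maximal effect; 0% = wells with enzyme and -100% = buffer wells without enzyme; nearly all actives have a fitted effect of over 50% in size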
Target sequence (B2RXH2 1-337 limits assumed): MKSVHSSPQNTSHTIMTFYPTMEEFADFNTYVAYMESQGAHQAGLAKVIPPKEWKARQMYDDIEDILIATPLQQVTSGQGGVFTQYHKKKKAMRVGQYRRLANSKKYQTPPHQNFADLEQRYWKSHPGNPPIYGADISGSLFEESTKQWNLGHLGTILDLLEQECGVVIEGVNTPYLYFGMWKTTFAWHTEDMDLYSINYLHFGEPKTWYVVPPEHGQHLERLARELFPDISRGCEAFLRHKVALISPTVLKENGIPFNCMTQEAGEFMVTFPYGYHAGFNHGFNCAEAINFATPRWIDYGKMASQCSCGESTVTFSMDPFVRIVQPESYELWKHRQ
Tau fluor cs = counter-screen for tau fibril formation inhibitors; tau K18 P301L (four-repeat tau fragment) Alexa594 fluorescence, heparin fibrillization; Potency, µM (doses to about 57.7 µM), inactives show at the top dose activity change, negative = decrease; 280,000 tested, 0.93% active; AID 1463; also: potency is read from the fitted curve at half-maximal effect; nearly all actives have a fitted effect of over 55% in size
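Human K18 P301L tau (15 uM unlabeled plus 0.24 uM Alexa 594-labeled, final) in 100 mM sodium acetate pH 7 was mixed with compound and 20 uM heparin and incubated 6 hr at 37 C.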
FBPA coupling cs = counter-screen for Giardia aldolase inhibitors: coupling enzyme system. activity change, negative = inhibition, % at 58.2 µM, hits read low. coupling enzyme system counterscreen, AmpLite Red fluorescence. 290,000 tested, 0.67% active; in the data active = activity change below about -30%
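First, compound is pin-transferred into glyceraldehyde-3-phosphate coupling-enzyme reagent at 57.5 uM final and held 10 min at RT. Next, substrate, coupling system and AmpLite Red are added. After 20 min RT, fluorescence (525/598 nm) is read.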
Tau fibril FP = inhibitors of human tau fibril formation; P10636; K18 P301L tau heparin fibrillization, Alexa594 FP, 6 h; Potency, µM (highest dose often 57.7 µM), for the others: at the top dose activity, negative = inhibition, hits mostly inhibitors; 280,000 tested, 0.39% active; also: potency is read from the fitted curve at half-maximal effect; nearly all actives have a fitted effect of over 55% in size
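FP of Alexa 594-tau after heparin (20 uM) induction. Substrate: human K18 P301L, 15 uM unlabeled, 0.24 uM labeled. Buffer 100 mM sodium acetate pH 7. 6 hr, 37 C.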
The depositor's hits bear a star; [ ] = dose if it differs, or a comment. Sampled rows, rich in hits. Any-hit rate of the full collection: about 3%. Unless noted, calls follow the shape of the dose curve; as a rule, active = well fitted curve in the direction sought with a large enough effect; inconclusive = small, poorly fitted or top-dose-only effect, or another doubt; inactive = no such curve, though single readings can be large; an effect the other way counts as inactive or inconclusive. Unless noted, % is scaled to controls: 0 for no effect and ±100 for the full control effect.

For C=C(C)COc1ccc(-c2[nH]ncc2-c2ccc(Br)cc2)c(O)c1 the results were Tau fibril ThT inconclusive, KDM4E inh 20%, Tau fluor cs 10µM*[quencher], FBPA coupling cs -2 and Tau fibril FP 28µM*.
For CCc1cccc(-n2c(=O)c3cccnc3n2CC(=O)NCc2ccccc2Cl)c1 the results were Tau fibril ThT 11%, Tau fluor cs -19% and Tau fibril FP -13%.
Screening CCC(=O)Nc1c(S(=O)(=O)c2ccccc2)c2nc3ccccc3nc2n1C(C)c1ccccc1 (configuration not stated) returned Tau fibril ThT -7%, KDM4E inh inconclusive, Tau fluor cs -22%, FBPA coupling cs -3 and Tau fibril FP 4%.
`COc1cc(/C=C2\COC/C(=C\c3cc(OC)c(OC)c(OC)c3)C2=O)cc(OC)c1OC` gave Tau fibril ThT 8.9µM*, KDM4E inh -6%, Tau fluor cs 0%, FBPA coupling cs 1 and Tau fibril FP inconclusive.
Screening COc1cccc2cc(C(=O)Nc3ccc(CC(=O)O)cc3)c(=O)oc12 returned Tau fibril ThT inconclusive, Tau fluor cs -14% and Tau fibril FP 5%.
CCOc1ccc(C(=O)c2cn(CC(=O)Nc3ccc(C)c(C)c3)c3ccc(OCC)cc3c2=O)cc1 was read as Tau fibril ThT 0%, Tau fluor cs -4% and Tau fibril FP -16%.
`Cc1ccc(C)n1-c1ccc(C(=O)O)cc1` gave Tau fibril ThT inconclusive, KDM4E inh 14µM*, Tau fluor cs -21%, FBPA coupling cs 3 and Tau fibril FP -14%.
For COC(=O)C(=Cc1ccccc1[N+](=O)[O-])C(=O)OC the results were Tau fibril ThT 25µM*, KDM4E inh -4%, Tau fluor cs -27%, FBPA coupling cs 0 and Tau fibril FP inconclusive.
`Cc1cccc(NC(=O)C(Cc2ccccc2)n2cccc2)c1C` (configuration not stated) gave Tau fibril ThT inconclusive, Tau fluor cs inconclusive and Tau fibril FP -5%.
`Nc1[nH]ncc1N=Nc1ccc(Cl)cc1` gave Tau fibril ThT 10µM*, KDM4E inh -3%, Tau fluor cs inconclusive, FBPA coupling cs -2 and Tau fibril FP 8%.
Cn1cnnc1SCC(=O)Nc1sc2c(c1C#N)CCCCC2 was read as Tau fibril ThT -11%, KDM4E inh -3%, Tau fluor cs -6%, FBPA coupling cs -42* and Tau fibril FP 4%.
Screening CN(C)N1C(N)=C(C#N)C(c2cccs2)C2=C1CC(C)(C)CC2=O (configuration not stated) returned Tau fibril ThT -3%, KDM4E inh -22%, Tau fluor cs -12%, FBPA coupling cs -46* and Tau fibril FP -3%.
COC(=O)C1CCN(Cc2ccc(OCCCN3CCN(c4ccc([N+](=O)[O-])cc4)CC3)cc2)CC1 was read as Tau fibril ThT 4µM*, KDM4E inh -2%, Tau fluor cs -8%, FBPA coupling cs 8 and Tau fibril FP 8%.
`COc1ccc(/C=N/NC(=O)CSc2nnc(C)n2-c2ccccc2)c(OC)c1OC` gave Tau fibril ThT -11%, KDM4E inh 4%, Tau fluor cs -5%, FBPA coupling cs 3 and Tau fibril FP 6%.
Screening Cc1ccccc1C(=O)Nc1ccccc1OCc1cc(=O)n2ccccc2n1 returned Tau fibril ThT 0%, Tau fluor cs -3% and Tau fibril FP -12%.
Screening Cc1ccc(O)c(NC2=C(Cl)C(=O)N(Cc3ccccc3)C2=O)c1 returned Tau fibril ThT 13µM*, KDM4E inh 22µM*, Tau fluor cs inconclusive, FBPA coupling cs -3 and Tau fibril FP inconclusive.
O=C(N/N=C/c1ccccn1)c1cc(-c2ccccc2)nc2ccccc12 was read as Tau fibril ThT inconclusive, KDM4E inh 25µM*, Tau fluor cs inconclusive, FBPA coupling cs 1 and Tau fibril FP -7%.
